Reference: PubChem BioAssay (NCATS)
Inconclusive results are not listed. Calls of active or inactive are those of the source. The call rests on the fitted dose curve; in most records, active means well fitted curve in the direction sought with a large enough effect; inconclusive means small, poorly fitted or top-dose-only effect, or another doubt; inactive means no such curve, though single readings can be large; an effect the other way counts as inactive or inconclusive.

How the values were obtained:
[1] = test system: C33A; experiment: Primary qHTS to identify gynecologic anti-cancer compounds using libraries of approved drugs and bioactive compounds (AID 1345084); details: Gynecologic cancer cell panel viability, ATPlite luminescence, 48 h; series mostly up to 57.5 µM; further: nearly all actives have a fitted effect of over 55% in size
Method in brief: (§1)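 Luminescence from the ATPlite ATP-monitoring reagent indicates viable cell number; lower signal means cytotoxicity. Cells received compound 16 h after seeding and were exposed for 48 h across five concentrations.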

[2] = test system: CAOV3; experiment: as above; details: Gynecologic cancer cell panel viability, ATPlite luminescence, 48 h; series mostly up to 57.5 µM
Method in brief: as §1

[3] = test system: CASKI; experiment: as above; details: Gynecologic cancer cell panel viability, ATPlite luminescence, 48 h; series mostly up to 57.5 µM
Method in brief: as §1

[4] = test system: Es-2; experiment: as above; details: Gynecologic cancer cell panel viability, ATPlite luminescence, 48 h; series mostly up to 57.5 µM
Method in brief: as §1

[5] = test system: HeLa; experiment: as above; details: Gynecologic cancer cell panel viability, ATPlite luminescence, 48 h; series mostly up to 57.5 µM
Method in brief: as §1

[6] = test system: Hek293T; experiment: as above; details: Gynecologic cancer cell panel viability, ATPlite luminescence, 48 h, control line for the selectivity index; series mostly up to 57.5 µM
Method in brief: as §1

[7] = test system: JEG-3; experiment: as above; details: Gynecologic cancer cell panel viability, ATPlite luminescence, 48 h; series mostly up to 57.5 µM
Method in brief: as §1

[8] = test system: OV90; experiment: as above; details: Gynecologic cancer cell panel viability, ATPlite luminescence, 48 h; series mostly up to 57.5 µM
Method in brief: as §1

[9] = test system: PA-1; experiment: as above; details: Gynecologic cancer cell panel viability, ATPlite luminescence, 48 h; series mostly up to 57.5 µM
Method in brief: as §1

[10] = test system: SKOV3; experiment: as above; details: Gynecologic cancer cell panel viability, ATPlite luminescence, 48 h; series mostly up to 57.5 µM
Method in brief: as §1

[11] = test system: Tov-21-G; experiment: as above; details: Gynecologic cancer cell panel viability, ATPlite luminescence, 48 h; series mostly up to 57.5 µM
Method in brief: as §1

[12] = test system: Tov112D; experiment: as above; details: Gynecologic cancer cell panel viability, ATPlite luminescence, 48 h; series mostly up to 57.5 µM
Method in brief: as §1

[13] = Drug repurposing screens with cells derived from glioblastoma tumor samples (AID 1345199); details: GBM patient neurospheres viability, ATP luminescence, 48 h; further: nearly all actives have a fitted effect of over 40% in size
Method in brief: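 Primary testing used CD133+ neurospheres from four GBM patients, seven concentrations, 48 h exposure and ATP-based viability; confirmation added three slower-growing patient lines.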
On the % scale 0 is the no-effect control and ±100 the full control effect.

C=C1C2(CCC(=O)OC2(C)C)CC(OC(=O)/C(C)=C/C)C2(C)C13OC14C(=O)OC(C)(C(=O)C12C(=O)OC4C)C3OC(C)=O (configuration not stated)
inactive: Potency [1] | Potency [2] | Potency [3] | Potency [4] | Potency [5] | Potency [6] | Potency [7] | Potency [8] | Potency [9] | Potency [10] | Potency [11] | Potency [12]

C1CCN2CC3C[C@@H](CN4CCCC[C@@H]34)[C@H]2C1
inactive: Potency [1] | Potency [2] | Potency [3] | Potency [4] | Potency [5] | Potency [6] | Potency [7] | Potency [8] | Potency [9] | Potency [10] | Potency [11] | Potency [12]

CC(C)c1nc(N(C)S(C)(=O)=O)nc(-c2ccc(F)cc2)c1/C=C/[C@@H](O)C[C@@H](O)CC(=O)O
inactive: Potency [1] | Potency [2] | Potency [3] | Potency [4] | Potency [5] | Potency [6] | Potency [7] | Potency [8] | Potency [9] | Potency [10] | Potency [11] | Potency [12]

C=C1CC2[C@]3(C)C(=C(O)C(=O)[C@@]2(C)[C@]2(C(=O)OC)C(=O)C(C)OC(=O)[C@@]12C)C(C)(C)C(=O)CC3O (some centres not stated)
inactive: Potency [1] | Potency [2] | Potency [3] | Potency [4] | Potency [5] | Potency [6] | Potency [7] | Potency [8] | Potency [9] | Potency [10] | Potency [11] | Potency [12]

COc1ccc(C2=CC(=O)OC2Cc2ccc(O)cc2)c(O)c1 (configuration not stated)
inactive: Potency [1] | Potency [2] | Potency [3] | Potency [4] | Potency [5] | Potency [6] | Potency [7] | Potency [8] | Potency [9] | Potency [10] | Potency [11] | Potency [12]

OCCc1ccc(O[C@@H]2O[C@H](CO)[C@@H](O)[C@H](O)[C@H]2O)c(O)c1
inactive: Potency [1] | Potency [2] | Potency [3] | Potency [4] | Potency [5] | Potency [6] | Potency [7] | Potency [8] | Potency [9] | Potency [10] | Potency [11] | Potency [12]

CC/C=C/CC1=C(CCCCCCCC(=O)O)CCC1=O
inactive: Potency [1] | Potency [2] | Potency [3] | Potency [4] | Potency [5] | Potency [6] | Potency [7] | Potency [8] | Potency [9] | Potency [11] | Potency [12]

CNC(=O)Nc1ccc(OC)c(NC(=O)NC(=O)c2cc(F)c(F)cc2Cl)c1
inactive: Potency [1] | Potency [2] | Potency [3] | Potency [4] | Potency [5] | Potency [6] | Potency [7] | Potency [8] | Potency [9] | Potency [10] | Potency [11] | Potency [12]

C=C1C(O[C@@H]2O[C@H](CO)[C@@H](O)[C@H](O)[C@@H]2O)CC2C(C)(C)C(O)CCC2(C)C1CC/C(C)=C\CO (some centres not stated)
inactive: Potency [1] | Potency [2] | Potency [3] | Potency [4] | Potency [5] | Potency [6] | Potency [7] | Potency [8] | Potency [9] | Potency [10] | Potency [11] | Potency [12]

CC1=C2C=C(CO)C(CO)CCC2(C)CCC1=O (configuration not stated)
inactive: Potency [1] | Potency [2] | Potency [3] | Potency [4] | Potency [5] | Potency [6] | Potency [7] | Potency [8] | Potency [9] | Potency [10] | Potency [11] | Potency [12]

CC1=CC(=O)OC(C)(CC(C)(O)C(=O)O)C1 (configuration not stated)
inactive: Potency [1] | Potency [2] | Potency [3] | Potency [4] | Potency [5] | Potency [6] | Potency [7] | Potency [8] | Potency [9] | Potency [10] | Potency [11] | Potency [12]

OC[C@H]1O[C@@H](n2cnc3c2NC=NC[C@H]3O)C[C@@H]1O
inactive: activity, negative = cell killing ([13]; at 45.9 µM (top of the series), tumour line B) 2.62% | activity, negative = cell killing ([13]; at 45.9 µM (top of the series), tumour line D) -21% | activity, negative = cell killing ([13]; at 46 µM (top of the series), tumour line A) -9.89% | activity, negative = cell killing ([13]; at 46.1 µM (top of the series), tumour line C) 8.32%

C=C1CCC2C(C)(C(=O)O)CC(O)CC2(C)C1CC/C(C)=C/C(=O)O (configuration not stated)
inactive: Potency [1] | Potency [3] | Potency [4] | Potency [5] | Potency [6] | Potency [7] | Potency [8] | Potency [9] | Potency [10] | Potency [11] | Potency [12]

CCC/C=C/C(=O)O[C@H]1CC(C)(C)CC2[C@]13[C@H](O)O[C@@]21CCC2[C@@]4(C)CC[C@H](O[C@@H]5O[C@H](C(=O)O)[C@@H](O)[C@H](O[C@@H]6O[C@H](CO)[C@H](O)[C@H](O)[C@H]6O[C@@H]6O[C@@H](C)[C@H](O)[C@@H](O)[C@H]6O[C@@H]6OC[C@](O)(CO)[C@H]6O)[C@H]5O[C@@H]5O[C@H](CO)[C@H](O)[C@H](O)[C@H]5O)C(C)(C)C4CC[C@@]2(C)[C@]1(C)C[C@H]3OC(C)=O (some centres not stated)
inactive: activity change, negative = cytotoxicity [1] -4.15% [at 6.55 µM] | activity change, negative = cytotoxicity [3] 2.37% [at 6.55 µM] | activity change, negative = cytotoxicity [4] 2.55% [at 6.55 µM] | activity change, negative = cytotoxicity [5] -1.33% [at 6.55 µM] | activity change, negative = cytotoxicity [6] -6.65% [at 6.55 µM] | activity change, negative = cytotoxicity [7] -6.17% [at 6.55 µM] | activity change, negative = cytotoxicity [8] -0.93% [at 6.55 µM] | activity change, negative = cytotoxicity [9] -0.307% [at 6.55 µM] | activity change, negative = cytotoxicity [10] 13% [at 6.55 µM] | activity change, negative = cytotoxicity [11] 0.0885% [at 6.55 µM] | activity change, negative = cytotoxicity [12] 1.84% [at 6.55 µM]
